# TDP1 cell CPT – DT40-hTDP1 cell growth loss with CPT | chicken DT40 Tdp1-/-;hTDP1 cells + 20 nM CPT, ATP luminescence, 48 h | Potency, µM (doses to about 46.2 µM), for the others: top-dose activity change, negative = growth inhibition, usual class: inhibitors | 420,000 compounds, 12% hits; further: potency means the concentration at half of the fitted maximal effect; nearly all actives have a fitted effect of over 55% in size
#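 Chicken DT40 Tdp1-/- cells complemented with human TDP1, 400 cells/well, exposed to compounds plus 20 nM camptothecin for at least 48 h at 37 C; viability read as ATP content by CellTiter-Glo luminescence.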
# HT1080-NT tox – kills 2HG-producing HT-1080-NT fibrosarcoma cells; HT-1080-NT fibrosarcoma viability, CellTiter-Glo ATP luminescence, 48 h; Potency, µM (series often up to 46.1 µM), for the others: top-dose activity, negative = less viability, usual class: cytotoxic; 360,000 compounds, 1.6% hits; AID 686970;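 further: NT is the 2HG producing partner of a matched IDH1 knockdown line; potency means the concentration at half of the fitted maximal effect; 0% = DMSO-treated cells and -100% = media-only wells without cells; nearly all actives have a fitted effect of over 55% in size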
#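 750 cells/well, RPMI + 5% FBS; 2 h settle, compound pin-transfer, 48 h at 37 degrees C. CellTiter-Glo 10 min RT, luminescence. Normalized to DMSO and media-only wells.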
# IL-1B inflam inh – inflammasome signaling inhibition, IL-1 beta readout | THP-1 LPS/ATP IL-1B secretion, AlphaLISA, 16 h; active compounds read low | activity change, % at 57.5 µM | 360,000 compounds, 4.7% hits; in the data active means activity change below about -50%; inconclusive means mostly about -30% to -49%
#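 Secreted IL-1B measured by AlphaLISA bead assay after 16 h compound exposure of THP-1 cells; compounds (final up to 57.5 uM) added 1 h before LPS (250 ng/mL) and ATP (1.25 mM) stimulation; lower signal means less secretion.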
# HT1080 IDH1KD tx – kills HT-1080 cells with IDH1 knockdown. HT-1080 IDH1 knockdown viability, ATP luminescence, 48 h. Potency, µM (top dose mostly 46.1 µM), for the others: at the top dose activity, negative = toxicity, actives largely listed as cytotoxic. 360,000 compounds, 2% hits. AID 686971;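 further: potency means the concentration at half of the fitted maximal effect; 0% = DMSO wells and -100% = cell-free medium wells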
#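 Knockdown cells (IDH1KD HT-1080) received compounds 2 h after plating at 750 cells/well and were kept 48 h at 37 °C in 5% FBS RPMI. A CellTiter-Glo luminescence read gave % activity for curve fitting.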
# TDP1 cell noCPT – qHTS for Inhibitors of human tyrosyl-DNA phosphodiesterase 1 (TDP1): qHTS in cells in absence of CPT. DT40 Tdp1-/- hTDP1 cells, no CPT, ATP luminescence, 48 h. Potency, µM (doses to about 46.2 µM), for the others: at the top dose activity change, negative = growth inhibition, hits mostly inhibitors. 420,000 compounds, 15% hits. AID 686978, 2013; further: potency means the concentration at half of the fitted maximal effect; nearly all actives have a fitted effect of over 55% in size
#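 Luminescent ATP content (CellTiter-Glo) served as the growth readout. Knockout chicken DT40 cells expressing human TDP1 were exposed to compounds without camptothecin for a minimum 48 hr at 37 °C.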
# Numbers without * were called inactive; ? = inconclusive; nt = no result shown; [ ] = another dose, or the depositor's remark. Shown are actives, neighbours in structure and some others; about 19% of the full set was active somewhere. Unless noted, the call rests on the fitted dose curve; in most records, active means well fitted curve in the direction sought with a large enough effect; inconclusive means small, poorly fitted or top-dose-only effect, or another doubt; inactive means no such curve, though single readings can be large; an effect the other way counts as inactive or inconclusive. Unless noted, on the % scale 0 is the no-effect control and ±100 the full control effect.
SMILES,TDP1 cell CPT,HT1080-NT tox,IL-1B inflam inh,HT1080 IDH1KD tx,TDP1 cell noCPT
Cc1oc(-c2ccccc2NC(=O)C2CCC2)nc1CNC(=O)c1ccc(C#CC(C)(C)O)cc1,-7.3%[9.04 µM],nt,nt,nt,-8.7%
c1ccc(-c2cc3nc(NCc4cccs4)ccn3n2)cc1,-105.0%,?,14.6,?,?
O=C(CCN1CCCCC1)c1ccc2c(c1)OCCO2,20.6µM*,?,-86.3*,5.62µM*,15.8µM*
O=C1Nc2ccccc2/C1=C/c1ccccc1F,?,?,-29.6,-28.3%,23.1µM*
COc1cc(C(=O)NCC(=O)N/N=C/c2cccnc2)cc(OC)c1OC,-4.3%,9.7%,11.8,-1.1%,-10.0%
CS(=O)(=O)N1CCC(N2CCN(Cc3ccc(F)cc3)C(=O)C2=O)CC1,1.8%,nt,nt,nt,2.9%
CCN(CC)Cc1c(O)ccc2c1O/C(=C\C=C\c1ccccc1)C2=O,?,?,-13.7,?,18.4µM*
COc1ccc(N=[N+]([O-])c2ccc(OC)cc2)cc1,-2.6%,8.6%,-6.7,0.7%,?
Cc1ccc(S(=O)(=O)CCC(=O)OCC(=O)NC(N)=O)cc1,?,?,0.0,15.7%,-10.9%
O=C(CSc1nc2[nH]ncc2c(=O)n1-c1ccccc1)NCCc1ccccc1,-2.0%,2.2%,-3.1,4.9%,?
O=C(CSc1nc2ccccc2[nH]1)Nc1cccc(S(=O)(=O)N2CCOCC2)c1,?,-7.3%,?,1.0%,?
CC(C)Sc1ncc(Cl)c(C(=O)N(Cc2ccc(N(C)C)cc2)C2CCS(=O)(=O)C2)n1 (stereo unspecified),16.4µM*,nt,nt,nt,?
O=C(NCCc1ccccc1)c1ccc(NC(=O)C2CCC2)cc1,-17.4%,12.8%,-9.5,6.4%,-10.1%
CCN(CC)C(=O)c1ccccc1NC(=O)c1cccc(S(=O)(=O)N(CC)CC)c1,-16.2%,-3.7%,-16.2,0.5%,-10.2%
Cc1ccc(C(=O)Nc2ccc(Cl)cn2)cc1,7.31µM*,15.8µM*,24.3,10µM*,8.2µM*
COc1cc(CN(C(=O)c2ccco2)c2ccc(C)cc2)ccc1O,-7.8%,-1.7%,-15.0,-10.2%,-16.2%
Cc1ccc(C(=O)n2c(-c3ccccc3)cnc2SCC(=O)Nc2ccc(C)cc2C)cc1,?,-9.6%,-29.4,-0.5%,25.9µM*
O=C(O)C1CCCN(S(=O)(=O)c2ccccc2)C1 (stereo unspecified),13.3%,-0.2%,0.0,-1.0%,-16.2%
Fc1ccccc1N1CCN(Cc2nnc(-c3ccc4c(c3)OCO4)o2)CC1,?,nt,nt,nt,-61.1%
Cc1cccc(NS(=O)(=O)c2c(C)[nH]c(C)c2C(=O)N2CCCC2)c1,-1.3%,17.6%,-28.5,3.7%,11.7%
Cc1ccc(C(=O)NCCN2C3=NC[C@H](C(C)C)N3C[C@H]2Cc2ccc(O)cc2)cc1Br,5.17µM*,-26.3%,-24.3,-29.4%,10.3µM*
COc1cccc(-c2cnc(C(O)c3ccc(F)c(C)c3)[nH]2)c1 (stereo unspecified),?,8.5%,27.1,1.6%,?
COc1ccc(CCCCCCOCc2ccccc2)cc1,-3.2%,-5.2%,0.0,9.0%,15.3%
CCOc1ccc(N(Cc2ccc(OC)c(OC)c2)C(=O)c2ccco2)cc1,?,-11.4%,5.9,-0.9%,18.4µM*
O=C(Nc1ccccc1)c1ccccc1CCc1ccccc1,?,7.1%,-0.6,-1.7%,-27.1%
SMILES,TDP1 cell CPT,HT1080-NT tox,IL-1B inflam inh,HT1080 IDH1KD tx,TDP1 cell noCPT
Cc1nn(C2CCS(=O)(=O)C2)c2nc(C3CC3)cc(C(=O)Nc3cccc(C#N)c3)c12 (stereo unspecified),?,-17.8%,?,-17.8%,?
CC(=O)c1ccc(NC(=O)Cn2c(=O)nc(-c3ccccc3)c3cc(Cl)ccc32)cc1,-13.4%,nt,nt,nt,3.5%
COc1ccc(NC(=O)Cn2c(=O)oc3cc(S(=O)(=O)N4CCCCC4C)ccc32)cc1 (stereo unspecified),18.4µM*,nt,nt,nt,20.6µM*
Cc1cccc(-c2nc(CCNC(=O)Cc3ccccc3)cs2)c1,?,nt,nt,nt,20.6µM*
Cc1nc(-c2ccc(NC(=O)C(C)(C)C)cc2)c(-c2ccccc2)o1,?,3.2%,-12.7,5.1%,16.4µM*
COc1ccc(CNC(=S)NC2CCCC2)cc1,?,-1.4%,2.3,0.6%,?
CCCn1cnc2cc(NCc3ccc(Br)cc3)ccc21,?,-10.4%,-83.3*,-15.1%,?
COc1ccc(CCNC(=O)C(=O)NCC(c2cccs2)S(=O)(=O)c2ccc(F)cc2)cc1 (stereo unspecified),?,nt,nt,nt,23.1µM*
Cc1ccc(NC(=O)[C@@H](c2ccccc2)N2Cc3ccccc3C2=O)cc1,3.3%,nt,nt,nt,3.1%
Cc1cc(C)cc(C(=O)NCC(=O)OCC(=O)N2CCCC2)c1,-0.4%,8.4%,-5.1,-1.6%,6.0%
CCc1ccccc1NC(=O)CNC(=O)CCNC(=O)Nc1ccccc1,5.5%,2.0%,-4.6,21.4%,-4.6%
COc1ccc(F)cc1C(=O)C1CCCN(Cc2cccn2-c2ccccn2)C1 (stereo unspecified),?,?,-16.8,?,16.4µM*
Cc1ccc(OCC(=O)Nc2cc3nn(-c4ccccc4)nc3cc2C)cc1,-3.0%,nt,nt,nt,-3.0%
O=C(COC(=O)/C(=C/c1cccs1)c1cccs1)NC(c1ccccc1)c1ccccc1,16.4µM*,-5.7%,-14.9,-11.7%,16.4µM*
COc1cc(-c2cc(NC=O)c3ncc(-c4ccc(C(C)=O)cc4)n3c2)cc(OC)c1OC,10.3µM*,?,-58.7*,?,7.31µM*
COc1ccc(CNC(=O)C2CCN(c3nnc(-n4cccc4CNc4ccc(C)cc4)s3)CC2)c(OC)c1,16.4µM*,nt,nt,nt,13µM*
COc1ccccc1N1CCN(c2ccc([N+](=O)[O-])cc2Cl)CC1,14.6µM*,?,0.0,?,11.6µM*
O=C(Nc1ccc(C(=O)N2CCCc3ccccc32)cc1)c1cccs1,7.6%,12.9%,-80.2*,-2.1%,?
CCOC(=O)CN1C(=O)C(=O)c2cccc(C)c21,?,-0.3%,-3.3,2.4%,?
COc1cc(OC)cc(C(=O)NCCc2csc(-c3ccc(C(F)(F)F)cc3)n2)c1,?,nt,nt,nt,18.4µM*

# Bioassay records: PubChem BioAssay, National Center for Advancing Translational Sciences (NCATS)
